How the values were obtained:
Test in all cases: DAPPL (digital affinity profiling via proximity ligation, sequencing); 10 mM Tris-HCl pH 7.5, 50 mM NaCl, 1 mM DTT, 4% glycerol, room temperature, 30 min; GST-TFs on glutathione beads, 16-mer random dsDNA library, 0.1% formaldehyde crosslink after washing; high values mean tight binding
[1] = target: T1, FLI1 (Homo sapiens, UniProt Q01543 1-452); conditions: protein: recombinant; tags: N-terminal GST; dsDNA, one strand shown
T1 sequence: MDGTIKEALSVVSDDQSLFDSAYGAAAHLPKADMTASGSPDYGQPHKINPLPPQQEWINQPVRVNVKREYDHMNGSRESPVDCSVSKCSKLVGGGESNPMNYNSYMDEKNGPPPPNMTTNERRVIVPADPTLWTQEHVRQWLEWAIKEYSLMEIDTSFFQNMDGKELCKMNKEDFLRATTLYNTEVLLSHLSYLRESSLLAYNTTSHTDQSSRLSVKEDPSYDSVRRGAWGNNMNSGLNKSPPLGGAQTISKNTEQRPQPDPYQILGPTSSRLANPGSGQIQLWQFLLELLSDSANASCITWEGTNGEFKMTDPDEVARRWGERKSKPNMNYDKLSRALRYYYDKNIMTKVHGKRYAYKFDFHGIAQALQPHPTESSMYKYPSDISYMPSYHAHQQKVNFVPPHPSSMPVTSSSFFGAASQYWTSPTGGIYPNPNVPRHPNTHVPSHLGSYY
Method in brief: (§1)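 Human transcription factors were made in yeast as GST fusions, captured on glutathione beads and barcoded with DNA. With a tag-only sample included, the pool was incubated with 200 nmole of a random double-stranded 16-mer DNA library in Tris/NaCl/DTT/glycerol buffer at room temperature for 30 min, then crosslinked with 0.1% formaldehyde after washing, ligated by proximity, amplified and sequenced. For binding signal, each hexamer's read frequency for a factor is divided by its frequency for the tag-only sample.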

[2] = target: T2, ELK1 (Homo sapiens, UniProt P19419 1-428); conditions: protein: recombinant; tags: N-terminal GST; dsDNA, one strand shown
T2 sequence: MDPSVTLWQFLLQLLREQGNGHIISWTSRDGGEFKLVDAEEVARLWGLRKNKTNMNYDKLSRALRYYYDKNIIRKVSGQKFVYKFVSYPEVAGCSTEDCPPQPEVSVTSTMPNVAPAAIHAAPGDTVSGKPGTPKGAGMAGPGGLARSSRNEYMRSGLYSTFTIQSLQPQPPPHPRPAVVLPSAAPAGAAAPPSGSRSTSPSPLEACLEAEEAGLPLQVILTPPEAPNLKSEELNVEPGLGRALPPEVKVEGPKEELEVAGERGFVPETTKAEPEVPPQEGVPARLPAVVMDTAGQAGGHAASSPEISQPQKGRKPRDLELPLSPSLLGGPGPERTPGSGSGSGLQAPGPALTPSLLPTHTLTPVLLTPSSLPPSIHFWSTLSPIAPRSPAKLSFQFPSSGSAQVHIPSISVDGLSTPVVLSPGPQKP
Method in brief: as §1

[3] = target: T3, GABPA (Homo sapiens, UniProt Q06546 1-454); conditions: protein: recombinant; tags: N-terminal GST; dsDNA, one strand shown
T3 sequence: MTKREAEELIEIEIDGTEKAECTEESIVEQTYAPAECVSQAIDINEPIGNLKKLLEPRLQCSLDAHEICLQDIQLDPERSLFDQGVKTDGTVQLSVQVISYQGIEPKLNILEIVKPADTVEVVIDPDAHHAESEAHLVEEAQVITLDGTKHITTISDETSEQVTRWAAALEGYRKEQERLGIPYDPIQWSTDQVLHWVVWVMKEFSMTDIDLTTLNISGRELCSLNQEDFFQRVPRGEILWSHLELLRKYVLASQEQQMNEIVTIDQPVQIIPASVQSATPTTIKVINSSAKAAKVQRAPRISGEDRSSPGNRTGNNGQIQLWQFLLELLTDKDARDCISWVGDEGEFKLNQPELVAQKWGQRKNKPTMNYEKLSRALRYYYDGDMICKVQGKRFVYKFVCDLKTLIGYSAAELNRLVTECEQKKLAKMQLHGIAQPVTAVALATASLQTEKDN
Method in brief: as §1

[4] = target: T4, ERG (Homo sapiens, UniProt P11308 1-479); conditions: protein: recombinant; tags: N-terminal GST; dsDNA, one strand shown
T4 sequence: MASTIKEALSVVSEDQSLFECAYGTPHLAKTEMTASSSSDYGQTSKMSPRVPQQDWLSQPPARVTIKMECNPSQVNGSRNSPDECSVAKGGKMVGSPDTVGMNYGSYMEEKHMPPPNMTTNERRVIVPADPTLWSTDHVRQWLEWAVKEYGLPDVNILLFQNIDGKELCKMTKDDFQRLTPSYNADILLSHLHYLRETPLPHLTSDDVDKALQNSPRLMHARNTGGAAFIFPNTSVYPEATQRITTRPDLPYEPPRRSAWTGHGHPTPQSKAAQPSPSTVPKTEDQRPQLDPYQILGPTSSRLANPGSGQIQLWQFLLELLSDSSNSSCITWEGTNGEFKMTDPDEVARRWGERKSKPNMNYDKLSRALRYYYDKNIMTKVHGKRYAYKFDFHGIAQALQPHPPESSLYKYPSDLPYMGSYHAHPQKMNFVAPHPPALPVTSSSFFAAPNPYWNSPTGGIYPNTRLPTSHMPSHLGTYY
Method in brief: as §1

[5] = target: ELF1 (Homo sapiens, UniProt P32519 1-619); conditions: protein: recombinant; tags: N-terminal GST; dsDNA, one strand shown
ELF1, sequence (P32519 whole entry): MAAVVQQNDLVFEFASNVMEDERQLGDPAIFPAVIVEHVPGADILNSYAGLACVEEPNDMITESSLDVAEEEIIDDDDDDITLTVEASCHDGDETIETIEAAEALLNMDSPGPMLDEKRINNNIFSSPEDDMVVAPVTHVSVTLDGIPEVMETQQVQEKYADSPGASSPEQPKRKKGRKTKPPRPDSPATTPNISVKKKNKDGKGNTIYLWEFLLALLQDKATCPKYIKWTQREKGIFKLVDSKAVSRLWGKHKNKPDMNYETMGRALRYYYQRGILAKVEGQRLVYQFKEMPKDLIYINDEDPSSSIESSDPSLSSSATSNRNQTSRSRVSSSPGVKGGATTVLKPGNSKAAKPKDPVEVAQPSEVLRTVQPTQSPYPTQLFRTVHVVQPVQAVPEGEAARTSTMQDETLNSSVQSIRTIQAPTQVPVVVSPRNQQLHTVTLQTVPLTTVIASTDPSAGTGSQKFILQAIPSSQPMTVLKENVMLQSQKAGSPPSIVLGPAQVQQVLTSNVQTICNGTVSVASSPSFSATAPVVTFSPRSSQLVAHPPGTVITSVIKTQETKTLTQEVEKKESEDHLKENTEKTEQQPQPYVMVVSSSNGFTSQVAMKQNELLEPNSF
Method in brief: as §1

[6] = target: T5, EHF (Homo sapiens, UniProt Q9NZC4 1-300); conditions: protein: recombinant; tags: N-terminal GST; dsDNA, one strand shown
T5 sequence: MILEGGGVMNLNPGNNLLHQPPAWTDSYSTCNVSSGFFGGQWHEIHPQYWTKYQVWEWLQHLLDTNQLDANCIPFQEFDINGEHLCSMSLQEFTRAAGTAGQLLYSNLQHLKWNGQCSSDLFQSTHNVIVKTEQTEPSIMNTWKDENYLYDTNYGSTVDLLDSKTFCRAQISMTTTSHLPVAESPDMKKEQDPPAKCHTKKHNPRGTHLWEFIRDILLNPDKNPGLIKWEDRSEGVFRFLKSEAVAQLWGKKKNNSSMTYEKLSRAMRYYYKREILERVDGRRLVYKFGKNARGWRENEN
Method in brief: as §1

[7] = target: SPI1 (Homo sapiens, UniProt P17947 1-270); conditions: protein: recombinant; tags: N-terminal GST; dsDNA, one strand shown
Method in brief: as §1

[8] = target: SPIB (Homo sapiens, UniProt Q01892 1-262); conditions: protein: recombinant; tags: N-terminal GST; dsDNA, one strand shown
SPIB, sequence (Q01892 whole entry): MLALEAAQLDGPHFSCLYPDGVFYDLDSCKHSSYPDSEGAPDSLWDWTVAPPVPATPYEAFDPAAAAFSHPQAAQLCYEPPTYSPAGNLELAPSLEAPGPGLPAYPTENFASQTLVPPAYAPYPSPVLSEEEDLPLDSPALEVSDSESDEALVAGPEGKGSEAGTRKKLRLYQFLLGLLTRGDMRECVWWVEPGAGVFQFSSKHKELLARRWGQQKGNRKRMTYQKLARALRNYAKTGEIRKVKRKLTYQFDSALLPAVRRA
Method in brief: as §1

[9] = target: T6, FEV (Homo sapiens, UniProt Q99581 1-238); conditions: protein: recombinant; tags: N-terminal GST; dsDNA, one strand shown
T6 sequence: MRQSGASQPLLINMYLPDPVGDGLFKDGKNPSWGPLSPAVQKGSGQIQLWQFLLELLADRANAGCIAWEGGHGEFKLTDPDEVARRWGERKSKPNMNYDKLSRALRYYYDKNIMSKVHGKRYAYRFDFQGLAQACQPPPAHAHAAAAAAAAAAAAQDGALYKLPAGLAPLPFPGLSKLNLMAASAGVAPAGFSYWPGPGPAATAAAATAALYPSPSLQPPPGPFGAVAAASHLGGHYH
Method in brief: as §1

[10] = target: ETV5 (Homo sapiens, UniProt P41161 1-510); conditions: protein: recombinant; tags: N-terminal GST; dsDNA, one strand shown
ETV5, sequence (P41161 whole entry): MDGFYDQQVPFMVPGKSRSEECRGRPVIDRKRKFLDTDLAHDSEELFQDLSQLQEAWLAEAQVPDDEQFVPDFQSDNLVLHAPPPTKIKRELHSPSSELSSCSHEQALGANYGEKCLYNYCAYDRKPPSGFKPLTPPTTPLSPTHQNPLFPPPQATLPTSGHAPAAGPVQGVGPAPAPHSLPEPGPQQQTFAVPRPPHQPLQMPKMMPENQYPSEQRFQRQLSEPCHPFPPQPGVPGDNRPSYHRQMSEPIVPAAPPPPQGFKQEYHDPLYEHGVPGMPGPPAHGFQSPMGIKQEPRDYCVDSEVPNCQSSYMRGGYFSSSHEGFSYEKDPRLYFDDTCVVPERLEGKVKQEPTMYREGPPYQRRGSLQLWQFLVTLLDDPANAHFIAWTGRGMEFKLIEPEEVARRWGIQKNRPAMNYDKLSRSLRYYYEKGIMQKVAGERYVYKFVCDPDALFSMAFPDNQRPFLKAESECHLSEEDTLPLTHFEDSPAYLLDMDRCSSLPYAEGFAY
Method in brief: as §1

[11] = target: HSF1 (Homo sapiens, UniProt Q00613 1-529); conditions: protein: recombinant; tags: N-terminal GST; chain copies: 3; dsDNA, one strand shown
HSF1, sequence (Q00613 whole entry): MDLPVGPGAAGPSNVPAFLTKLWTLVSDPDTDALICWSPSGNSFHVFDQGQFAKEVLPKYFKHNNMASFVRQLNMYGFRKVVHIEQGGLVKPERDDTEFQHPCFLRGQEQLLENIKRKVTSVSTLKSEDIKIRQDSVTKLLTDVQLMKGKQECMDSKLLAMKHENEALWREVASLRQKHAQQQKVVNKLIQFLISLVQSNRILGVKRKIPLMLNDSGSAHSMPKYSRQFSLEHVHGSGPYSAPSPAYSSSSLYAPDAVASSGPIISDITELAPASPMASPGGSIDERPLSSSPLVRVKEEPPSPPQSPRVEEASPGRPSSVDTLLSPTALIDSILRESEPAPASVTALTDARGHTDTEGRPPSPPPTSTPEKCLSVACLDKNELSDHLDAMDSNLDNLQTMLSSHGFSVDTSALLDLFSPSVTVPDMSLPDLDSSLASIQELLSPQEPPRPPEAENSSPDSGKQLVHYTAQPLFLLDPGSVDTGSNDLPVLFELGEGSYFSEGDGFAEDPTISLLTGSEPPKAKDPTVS
Method in brief: as §1

[12] = target: T7, SPIC (Homo sapiens, UniProt Q8N5J4 1-248); conditions: protein: recombinant; tags: N-terminal GST; dsDNA, one strand shown
T7 sequence: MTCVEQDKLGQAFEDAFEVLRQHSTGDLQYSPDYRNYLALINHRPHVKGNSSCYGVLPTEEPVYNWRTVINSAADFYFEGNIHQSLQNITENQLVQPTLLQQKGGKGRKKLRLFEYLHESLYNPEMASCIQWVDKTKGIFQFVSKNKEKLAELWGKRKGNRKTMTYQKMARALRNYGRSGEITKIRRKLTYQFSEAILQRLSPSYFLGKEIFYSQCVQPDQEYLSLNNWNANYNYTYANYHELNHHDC
Method in brief: as §1

[13] = target: ELF4 (Homo sapiens, UniProt Q99607 1-663); conditions: protein: recombinant; tags: N-terminal GST; dsDNA, one strand shown
ELF4, sequence (Q99607 whole entry): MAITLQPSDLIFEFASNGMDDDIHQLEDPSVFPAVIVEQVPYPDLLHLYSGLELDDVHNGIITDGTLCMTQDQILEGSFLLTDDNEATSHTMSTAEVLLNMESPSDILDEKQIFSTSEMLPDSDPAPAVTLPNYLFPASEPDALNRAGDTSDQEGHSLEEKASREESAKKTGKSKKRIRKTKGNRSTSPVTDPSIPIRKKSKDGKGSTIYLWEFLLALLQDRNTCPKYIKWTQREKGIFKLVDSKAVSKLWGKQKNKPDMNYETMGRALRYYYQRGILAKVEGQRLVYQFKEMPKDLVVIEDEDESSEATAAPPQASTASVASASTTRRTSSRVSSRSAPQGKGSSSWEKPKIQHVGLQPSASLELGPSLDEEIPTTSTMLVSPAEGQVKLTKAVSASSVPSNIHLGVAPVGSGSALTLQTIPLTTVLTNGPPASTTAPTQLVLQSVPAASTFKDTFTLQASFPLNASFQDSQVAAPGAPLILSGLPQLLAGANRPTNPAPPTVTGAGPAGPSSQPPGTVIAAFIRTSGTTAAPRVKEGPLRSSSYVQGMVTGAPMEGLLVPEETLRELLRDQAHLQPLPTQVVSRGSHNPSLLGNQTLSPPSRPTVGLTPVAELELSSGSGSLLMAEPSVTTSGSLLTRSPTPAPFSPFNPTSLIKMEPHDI
Method in brief: as §1

[14] = target: T8, ELK4 (Homo sapiens, UniProt P28324-2 1-405); conditions: protein: recombinant; tags: N-terminal GST; dsDNA, one strand shown
T8 sequence: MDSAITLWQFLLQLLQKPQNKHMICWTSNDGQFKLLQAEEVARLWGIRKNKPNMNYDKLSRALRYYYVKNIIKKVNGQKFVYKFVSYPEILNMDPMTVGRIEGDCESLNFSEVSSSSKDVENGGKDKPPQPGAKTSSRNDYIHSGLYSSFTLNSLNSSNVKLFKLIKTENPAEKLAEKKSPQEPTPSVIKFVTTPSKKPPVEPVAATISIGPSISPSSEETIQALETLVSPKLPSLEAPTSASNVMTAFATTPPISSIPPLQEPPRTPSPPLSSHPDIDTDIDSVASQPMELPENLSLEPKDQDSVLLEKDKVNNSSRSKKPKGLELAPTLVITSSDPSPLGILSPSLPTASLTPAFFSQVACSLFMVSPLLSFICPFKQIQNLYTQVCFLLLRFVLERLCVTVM
Method in brief: as §1

[15] = target: T9, ETV2 (Homo sapiens, UniProt O00321 1-342); conditions: protein: recombinant; tags: N-terminal GST; dsDNA, one strand shown
T9 sequence: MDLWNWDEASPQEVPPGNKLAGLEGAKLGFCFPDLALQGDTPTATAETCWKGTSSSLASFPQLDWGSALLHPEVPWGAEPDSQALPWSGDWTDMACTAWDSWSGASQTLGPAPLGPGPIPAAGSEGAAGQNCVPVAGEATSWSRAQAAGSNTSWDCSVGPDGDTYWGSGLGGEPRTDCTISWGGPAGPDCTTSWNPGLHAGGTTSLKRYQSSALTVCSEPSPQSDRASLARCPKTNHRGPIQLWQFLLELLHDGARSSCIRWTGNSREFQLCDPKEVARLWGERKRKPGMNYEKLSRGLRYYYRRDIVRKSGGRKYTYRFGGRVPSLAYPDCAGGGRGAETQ
Method in brief: as §1

[16] = target: T10, ELF3 (Homo sapiens, UniProt P78545 1-371); conditions: protein: recombinant; tags: N-terminal GST; dsDNA, one strand shown
T10 sequence: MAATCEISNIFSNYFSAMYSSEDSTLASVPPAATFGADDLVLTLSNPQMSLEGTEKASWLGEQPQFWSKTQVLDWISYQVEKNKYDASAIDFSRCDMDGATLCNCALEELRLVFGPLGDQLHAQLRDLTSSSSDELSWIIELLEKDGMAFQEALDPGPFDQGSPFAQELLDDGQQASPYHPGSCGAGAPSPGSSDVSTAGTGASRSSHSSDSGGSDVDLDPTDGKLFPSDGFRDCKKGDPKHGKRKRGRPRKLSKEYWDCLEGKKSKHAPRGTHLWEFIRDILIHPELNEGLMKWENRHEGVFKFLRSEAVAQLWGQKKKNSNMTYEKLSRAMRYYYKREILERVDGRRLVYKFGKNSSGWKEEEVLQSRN
Method in brief: as §1

[17] = target: CRX (Homo sapiens, UniProt O43186 1-299); conditions: protein: recombinant; tags: N-terminal GST; dsDNA, one strand shown
CRX, sequence (O43186 whole entry): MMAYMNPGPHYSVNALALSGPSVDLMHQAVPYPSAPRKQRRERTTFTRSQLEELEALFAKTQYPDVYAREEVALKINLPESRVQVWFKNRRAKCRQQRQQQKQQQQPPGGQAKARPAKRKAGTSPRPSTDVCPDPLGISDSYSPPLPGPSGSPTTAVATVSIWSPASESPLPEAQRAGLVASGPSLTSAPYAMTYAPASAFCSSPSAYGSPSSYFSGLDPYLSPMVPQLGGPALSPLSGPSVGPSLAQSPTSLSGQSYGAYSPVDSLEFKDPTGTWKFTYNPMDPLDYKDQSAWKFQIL
Method in brief: as §1

[18] = target: ETV1 (Homo sapiens, UniProt P50549 1-477); conditions: protein: recombinant; tags: N-terminal GST; dsDNA, one strand shown
ETV1, sequence (P50549 whole entry): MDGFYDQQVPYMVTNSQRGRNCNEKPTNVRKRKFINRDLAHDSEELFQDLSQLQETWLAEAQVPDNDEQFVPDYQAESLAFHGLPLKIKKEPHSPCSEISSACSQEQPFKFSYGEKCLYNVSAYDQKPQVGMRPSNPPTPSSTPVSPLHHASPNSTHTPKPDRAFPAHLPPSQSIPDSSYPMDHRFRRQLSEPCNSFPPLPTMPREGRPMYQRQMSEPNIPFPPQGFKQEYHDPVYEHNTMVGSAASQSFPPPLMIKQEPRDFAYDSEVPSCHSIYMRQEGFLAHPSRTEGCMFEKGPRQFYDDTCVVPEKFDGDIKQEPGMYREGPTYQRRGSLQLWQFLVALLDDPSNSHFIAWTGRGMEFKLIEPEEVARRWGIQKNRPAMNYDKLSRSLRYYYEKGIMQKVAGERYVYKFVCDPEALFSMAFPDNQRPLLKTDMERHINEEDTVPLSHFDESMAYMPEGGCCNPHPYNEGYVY
Method in brief: as §1

TATTCG
binding signal [1]: 1.11 fold enrichment (6-mer frequency, TF over GST control)
binding signal [2]: 1.11 fold enrichment (6-mer frequency, TF over GST control)
binding signal [3]: 1.2 fold enrichment (6-mer frequency, TF over GST control)
binding signal [4]: 1.14 fold enrichment (6-mer frequency, TF over GST control)
binding signal [5]: 1.14 fold enrichment (6-mer frequency, TF over GST control)
binding signal [6]: 1.11 fold enrichment (6-mer frequency, TF over GST control)
binding signal [7]: 1.18 fold enrichment (6-mer frequency, TF over GST control)
binding signal [8]: 1.16 fold enrichment (6-mer frequency, TF over GST control)
binding signal [9]: 1.06 fold enrichment (6-mer frequency, TF over GST control)
binding signal [10]: 1.11 fold enrichment (6-mer frequency, TF over GST control)
binding signal [11]: 1.64 fold enrichment (6-mer frequency, TF over GST control)
binding signal [12]: 1.17 fold enrichment (6-mer frequency, TF over GST control)
binding signal [13]: 1.17 fold enrichment (6-mer frequency, TF over GST control)
binding signal [14]: 1.22 fold enrichment (6-mer frequency, TF over GST control)
binding signal [15]: 1.24 fold enrichment (6-mer frequency, TF over GST control)
binding signal [16]: 1.35 fold enrichment (6-mer frequency, TF over GST control)
binding signal [17]: 1.43 fold enrichment (6-mer frequency, TF over GST control)
binding signal [18]: 1.05 fold enrichment (6-mer frequency, TF over GST control)
